Our source for the growth values is PubChem BioAssay (NCI).

Molecules are shown by their SMILES. The panel holds about 83,000 compounds, 20% with a hit somewhere; the sample as a whole holds those more often.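 Cells were grown in 96-well plates and exposed to the test compound at a single concentration for 48 hours; results are reported as percent growth, with values below 10 considered active.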 Calls of active or inactive are those of the source.

The subject of one experiment is NCI-H23 lung. Kind of experiment: NCI-60 one-dose screen, 48 h (100 = growth as untreated, 0 = no growth, -100 = all killed). Particulars: 10 µM unless noted.
For the compound `CN1CCN(C(=O)[C@]23CCC(C)(C)C[C@H]2C2=CC[C@@H]4[C@@]5(C)C/C(=C/c6ccncc6)C(=O)C(C)(C)[C@@H]5CC[C@@]4(C)[C@]2(C)CC3)CC1`, the growth was 72.4% (inactive).
Same read-out and setting: to `C=C(C)[C@@H]1CC[C@]2(C(=O)N3CCN(C)CC3)CC[C@]3(C)[C@H](CC[C@@H]4[C@@]5(C)C/C(=C/c6cccnc6)C(=O)C(C)(C)[C@@H]5CC[C@]43C)[C@@H]12` belongs 78.5% (inactive).
On the same count and under the same terms, to `N/C(=N\C(N)=N\c1nc2ccccc2s1)c1cccc(Cl)c1` belongs 58.4% (inactive).
On to `CCOC(=O)Nc1ccc(-c2ccc3c(c2)NC(=O)/C3=C\c2ccc[nH]2)cc1`, for which the growth is 47.3% (inactive).
The same measure, in the same setting: the result for `CCNC(=O)Oc1ccc(/C(=C(\C)c2ccccc2)c2ccc(OCCN(CC)CC)cc2)cc1` reads 78.9% (inactive); that for `CCOC(=O)/C(C#N)=C1/NNC(=Nc2cccnc2)S1`, 97.7% (inactive).
On the same count and under the same terms, to `COc1cccc(-c2nc3occn3c2-c2ccnc(NCCCNS(=O)(=O)c3ccc(C(F)(F)F)cc3)n2)c1` belongs 99.3% (inactive); to `CC(=O)Nc1ccc(-n2cnc3cc(-c4ccc(OCCN5CCCCC5)cc4)ccc32)cc1`, 73.2% (inactive).
For the compound `Cn1ccnc1C(=O)/C=C/c1ccc(CC(=O)Nc2ccc(Cl)cc2)cc1`, the growth was 19.2% (inactive).
Same read-out and setting: the result for `C=CCN1C(=O)/C(=C/C(=O)OC)S/C1=N\NC(=O)c1cc2ccc1/C=C\c1ccc(cc1)/C=C\2` reads 88.2% (inactive); that for `COc1ccc(/C=C(\C#N)n2nc3cccc(F)c3n2)cc1`, 101% (inactive); that for `N/C(=N\C(N)=N\c1nc2ccccc2s1)c1cnccn1`, 19.8% (inactive).
Same read-out and setting: to `Cc1c(C(=O)NCCC(=O)NO)sc2ncnc(Nc3ccc(NC(=O)Nc4cccc(C(F)(F)F)c4)cc3)c12` belongs 100% (inactive); to `O=C(Nc1ccc(-c2ccc3c(c2)NC(=O)/C3=C\c2ccc[nH]2)cc1)NC1CC1`, 55.1% (inactive).
On the same count and under the same terms, to `S=c1cc(S)c2cc(Br)ccc2[nH]1` belongs 81.5% (inactive).
In the case of `CCCCOc1ccc(/C=N/Nc2cc(C)nc3ccc(Br)cc23)cc1`, the growth was 74.9% (inactive).
Still for that read-out and setting: to `N/C(=N\C(N)=N\c1nc2ccccc2s1)c1ccnc(Br)c1` belongs 44.5% (inactive); to `COc1cc(NC(C)CCCNC(=O)CCC(=O)NCCCNCCCCCCCCNCCCNC(=O)CCC(=O)NCCCC(C)Nc2cc(OC)cc3cccnc23)c2ncccc2c1` (centres undefined), 54.4% (inactive); to `COc1cc2nc(-c3ccc(C(F)(F)F)cc3)cc(OCCCN3CCOCC3)c2cc1OC`, 56.5% (inactive).
On the same count and under the same terms, the result for `O=C(Cn1c[n+](CC(=O)c2ccc(-c3ccccc3)cc2)c2ccccc21)Nc1cccc2cccnc12` reads 23.8% (inactive); that for `CC(Oc1ccc(C(=O)O)cc1C(F)(F)F)c1ccc(Oc2ccccc2)cn1` (centres undefined), 98.6% (inactive).
Still for that read-out and setting: the result for `O=C(Nc1ccc(F)cc1)Nc1ccc(NC(=O)c2cc(Cl)nc3ccccc23)cc1` reads 69.2% (inactive); that for `O=C(CCN1CCCC1)Nc1ccc2c(Nc3ccc(F)cc3)c3ccccc3nc2c1`, -12.8% (active); that for `CC(Sc1nc2ccccc2c(=O)n1CCc1ccc(S(N)(=O)=O)cc1)C(=O)Nc1ccc(Cl)cc1` (centres undefined), 79.5% (inactive).
As for `O=C(N/N=C/c1cc2ccccc2n2nnnc12)Nc1ccccc1`, the growth is 100% (inactive).
The same measure, in the same setting: to `CC1(C)CC(=O)C2=C(C1)N(c1ccc(F)cc1F)C(N)=C(C#N)C2c1cc(Br)ccc1F` (centres undefined) belongs 86.7% (inactive).

For a further experiment, the system named is NCI-H226 lung. Described as above. Particulars: 10 µM unless noted.
As to `O=C(/C=C/c1ccc(Cl)cc1)c1ccc(NC(=O)N2CCN(c3cc4c(cc3F)c(=O)c(C(=O)O)cn4C3CC3)CC2)cc1`, the growth is 89.4% (inactive).
Still for that read-out and setting: the result for `O=C(/C=C(/C=C/c1csc2ccccc12)OB(F)F)/C=C/c1csc2ccccc12` reads 27.9% (inactive); that for `CN1CCN(C(=O)[C@]23CCC(C)(C)C[C@H]2C2=CC[C@@H]4[C@@]5(C)C/C(=C/c6cccnc6)C(=O)C(C)(C)[C@@H]5CC[C@@]4(C)[C@]2(C)CC3)CC1`, 79.7% (inactive).
As for `CC1=CCC(OC(=O)C(C)(O)CCC(O)(C(=O)OC2(C)C=CC(O)(C(C)C)CC2)C(C)C)(C(C)C)CC1` (centres undefined), the growth was 106% (inactive).
For the compound `NC1=NN=C(N)C1=Cc1cc2ccccc2n2nnnc12`, the growth was 100% (inactive).
In the case of `COc1ccc(NC(N)=NCCCOc2ccc(F)cc2)cc1`, the growth is 91% (inactive).
Same read-out and setting: the result for `O=C1c2ccc3c4c(ccc(c24)C(=O)N1CCCNCc1ccccc1)C(=O)N(CCCNCc1ccccc1)C3=O` reads -54.1% (active).
Still for that read-out and setting: to `O=C(NCCNc1nccc(-c2c(-c3cccc(F)c3)nc3sccn23)n1)c1ccc(Cl)cc1` belongs 51.2% (inactive); to `C=C1C(=O)O[C@H]2[C@H]1CC/C(COC(=O)NCCc1c[nH]c3ccc(OC)cc13)=C\CC[C@@]1(C)O[C@@H]21`, 51% (inactive).
The same measure, in the same setting: the result for `COc1cc(CC(=O)c2ccc(O)c(OC)c2)ccc1O` reads 81.9% (inactive).
On to `CCN(CC)c1ccc(/C=N/NC(=O)CSc2nc3ccccc3c(=O)n2CCc2ccc(S(N)(=O)=O)cc2)c(O)c1`, for which the growth was 37.9% (inactive).
The same measure, in the same setting: the result for `Cc1ccc(-n2c3c(c(-c4ccccc4)c2-c2ccccc2)C2=NCCN2C=N3)cc1` reads 72% (inactive).
Regarding `CN1CCN(C(=O)[C@]23CCC(C)(C)C[C@H]2C2=CC[C@@H]4[C@@]5(C)C/C(=C/c6ccncc6)C(=O)C(C)(C)[C@@H]5CC[C@@]4(C)[C@]2(C)CC3)CC1`, the growth is 68.7% (inactive).
Still for that read-out and setting: the result for `C=C(C)[C@@H]1CC[C@]2(C(=O)N3CCN(C)CC3)CC[C@]3(C)[C@H](CC[C@@H]4[C@@]5(C)C/C(=C/c6cccnc6)C(=O)C(C)(C)[C@@H]5CC[C@]43C)[C@@H]12` reads 72.7% (inactive); that for `N/C(=N\C(N)=N\c1nc2ccccc2s1)c1cccc(Cl)c1`, 85.6% (inactive).
Still for that read-out and setting: the result for `CCOC(=O)Nc1ccc(-c2ccc3c(c2)NC(=O)/C3=C\c2ccc[nH]2)cc1` reads 68% (inactive); that for `CCNC(=O)Oc1ccc(/C(=C(\C)c2ccccc2)c2ccc(OCCN(CC)CC)cc2)cc1`, 95.6% (inactive); that for `CCOC(=O)/C(C#N)=C1/NNC(=Nc2cccnc2)S1`, 96.2% (inactive).
Still for that read-out and setting: to `COc1cccc(-c2nc3occn3c2-c2ccnc(NCCCNS(=O)(=O)c3ccc(C(F)(F)F)cc3)n2)c1` belongs 80.5% (inactive); to `CC(=O)Nc1ccc(-n2cnc3cc(-c4ccc(OCCN5CCCCC5)cc4)ccc32)cc1`, 74.1% (inactive).
Take `Cn1ccnc1C(=O)/C=C/c1ccc(CC(=O)Nc2ccc(Cl)cc2)cc1`: the growth was 76.7% (inactive).
The same measure, in the same setting: to `C=CCN1C(=O)/C(=C/C(=O)OC)S/C1=N\NC(=O)c1cc2ccc1/C=C\c1ccc(cc1)/C=C\2` belongs 87.5% (inactive).
On the same count and under the same terms, to `COc1ccc(/C=C(\C#N)n2nc3cccc(F)c3n2)cc1` belongs 96.9% (inactive); to `N/C(=N\C(N)=N\c1nc2ccccc2s1)c1cnccn1`, 22.5% (inactive); to `Cc1c(C(=O)NCCC(=O)NO)sc2ncnc(Nc3ccc(NC(=O)Nc4cccc(C(F)(F)F)c4)cc3)c12`, 97.9% (inactive).
The same measure, in the same setting: to `O=C(Nc1ccc(-c2ccc3c(c2)NC(=O)/C3=C\c2ccc[nH]2)cc1)NC1CC1` belongs 101% (inactive); to `S=c1cc(S)c2cc(Br)ccc2[nH]1`, 83.9% (inactive); to `CCCCOc1ccc(/C=N/Nc2cc(C)nc3ccc(Br)cc23)cc1`, 90.2% (inactive).
As for `N/C(=N\C(N)=N\c1nc2ccccc2s1)c1ccnc(Br)c1`, the growth was 60.1% (inactive).
Same read-out and setting: to `COc1cc(NC(C)CCCNC(=O)CCC(=O)NCCCNCCCCCCCCNCCCNC(=O)CCC(=O)NCCCC(C)Nc2cc(OC)cc3cccnc23)c2ncccc2c1` (centres undefined) belongs 44.5% (inactive); to `COc1cc2nc(-c3ccc(C(F)(F)F)cc3)cc(OCCCN3CCOCC3)c2cc1OC`, -10.5% (active); to `O=C(Cn1c[n+](CC(=O)c2ccc(-c3ccccc3)cc2)c2ccccc21)Nc1cccc2cccnc12`, 50.4% (inactive).
Turning to `CC(Oc1ccc(C(=O)O)cc1C(F)(F)F)c1ccc(Oc2ccccc2)cn1` (centres undefined), the growth was 97.6% (inactive).
Still for that read-out and setting: the result for `O=C(Nc1ccc(F)cc1)Nc1ccc(NC(=O)c2cc(Cl)nc3ccccc23)cc1` reads 52.8% (inactive); that for `O=C(CCN1CCCC1)Nc1ccc2c(Nc3ccc(F)cc3)c3ccccc3nc2c1`, 42.7% (inactive).
The same measure, in the same setting: to `CC(Sc1nc2ccccc2c(=O)n1CCc1ccc(S(N)(=O)=O)cc1)C(=O)Nc1ccc(Cl)cc1` (centres undefined) belongs 76.6% (inactive).
As for `O=C(N/N=C/c1cc2ccccc2n2nnnc12)Nc1ccccc1`, the growth is 103% (inactive).
Turning to `CC1(C)CC(=O)C2=C(C1)N(c1ccc(F)cc1F)C(N)=C(C#N)C2c1cc(Br)ccc1F` (centres undefined), the growth was 103% (inactive).
